Source: PubChem BioAssay (Tox21)
Inconclusive results are not listed. Active and inactive are the calls of the source. Unless noted, calls follow the shape of the dose curve; as a rule, active = well fitted curve in the direction sought with a large enough effect in the repeat runs; inconclusive = weak or mixed curves; inactive = no such curve, though single readings can be large; an effect the other way counts as inactive or inconclusive.

Columns and labels:
[1] = biological target: Thyrotropin receptor (Homo sapiens) (UniProt P16473); assay: qHTS assay to identify small molecule antagonists of the thyroid stimulating hormone receptor (TSHR) signaling pathway (AID 1259385; calls by dose curve; also: nearly all actives have a fitted effect of over 20% in size)
Sequence of Thyrotropin receptor (Homo sapiens) (P16473 whole entry, looked up): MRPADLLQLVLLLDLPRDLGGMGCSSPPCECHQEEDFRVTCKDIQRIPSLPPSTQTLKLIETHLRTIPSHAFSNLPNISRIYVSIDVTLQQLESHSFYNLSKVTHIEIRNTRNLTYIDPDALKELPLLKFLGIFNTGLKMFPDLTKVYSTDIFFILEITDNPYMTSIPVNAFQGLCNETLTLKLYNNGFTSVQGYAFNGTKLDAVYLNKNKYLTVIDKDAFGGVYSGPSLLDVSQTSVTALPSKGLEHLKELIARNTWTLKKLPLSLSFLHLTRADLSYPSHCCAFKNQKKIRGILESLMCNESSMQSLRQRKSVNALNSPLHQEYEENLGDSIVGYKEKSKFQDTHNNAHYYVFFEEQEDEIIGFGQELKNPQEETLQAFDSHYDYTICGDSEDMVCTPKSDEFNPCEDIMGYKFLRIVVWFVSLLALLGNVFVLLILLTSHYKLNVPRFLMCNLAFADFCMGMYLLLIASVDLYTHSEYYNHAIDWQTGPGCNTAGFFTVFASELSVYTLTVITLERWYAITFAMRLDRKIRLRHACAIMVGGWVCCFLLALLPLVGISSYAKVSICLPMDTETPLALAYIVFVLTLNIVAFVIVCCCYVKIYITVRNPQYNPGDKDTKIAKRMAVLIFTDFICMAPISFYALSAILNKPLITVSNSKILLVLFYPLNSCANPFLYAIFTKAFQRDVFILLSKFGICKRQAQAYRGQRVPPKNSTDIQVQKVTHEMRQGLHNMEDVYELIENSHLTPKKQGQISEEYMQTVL
Procedure, shortened: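 Antagonist mode: compound-treated TSHR-expressing HEK293 cells were stimulated with 1.5 ng/mL TSH (final) in presence of Ro20-1724 for 30 min at RT. HTRF cAMP detection after 1 h; each compound tested at 15 concentrations, triplicate.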

[2] = qHTS assay to identify small molecule agonists of the estrogen receptor alpha (ER-alpha) signaling pathway in the presence of an antagonist - cell viability counter screen (AID 1259386);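 also: series mostly up to about 92 µM; cells exposed to compounds for 22 h at 37 °C before the viability read; nearly all actives have a fitted effect of over 30% in size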
Procedure, shortened: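 Cells are starved of estrogens for 5 days in charcoal-stripped serum, seeded for 24hr and co-treated with ICI-182,780 (10.0nM final) and test compounds. After 22hr at 37C, viability is read as CellTiter-Fluor fluorescence.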

[3] = biological target: Progesterone receptor (Homo sapiens) (UniProt P06401); assay: qHTS assay to identify small molecule agonists of the progesterone receptor (PR) signaling pathway (AID 1346784; calls by dose curve; also: nearly all actives have a fitted effect of over 30% in size)
Sequence of Progesterone receptor (Homo sapiens) (P06401 whole entry, looked up): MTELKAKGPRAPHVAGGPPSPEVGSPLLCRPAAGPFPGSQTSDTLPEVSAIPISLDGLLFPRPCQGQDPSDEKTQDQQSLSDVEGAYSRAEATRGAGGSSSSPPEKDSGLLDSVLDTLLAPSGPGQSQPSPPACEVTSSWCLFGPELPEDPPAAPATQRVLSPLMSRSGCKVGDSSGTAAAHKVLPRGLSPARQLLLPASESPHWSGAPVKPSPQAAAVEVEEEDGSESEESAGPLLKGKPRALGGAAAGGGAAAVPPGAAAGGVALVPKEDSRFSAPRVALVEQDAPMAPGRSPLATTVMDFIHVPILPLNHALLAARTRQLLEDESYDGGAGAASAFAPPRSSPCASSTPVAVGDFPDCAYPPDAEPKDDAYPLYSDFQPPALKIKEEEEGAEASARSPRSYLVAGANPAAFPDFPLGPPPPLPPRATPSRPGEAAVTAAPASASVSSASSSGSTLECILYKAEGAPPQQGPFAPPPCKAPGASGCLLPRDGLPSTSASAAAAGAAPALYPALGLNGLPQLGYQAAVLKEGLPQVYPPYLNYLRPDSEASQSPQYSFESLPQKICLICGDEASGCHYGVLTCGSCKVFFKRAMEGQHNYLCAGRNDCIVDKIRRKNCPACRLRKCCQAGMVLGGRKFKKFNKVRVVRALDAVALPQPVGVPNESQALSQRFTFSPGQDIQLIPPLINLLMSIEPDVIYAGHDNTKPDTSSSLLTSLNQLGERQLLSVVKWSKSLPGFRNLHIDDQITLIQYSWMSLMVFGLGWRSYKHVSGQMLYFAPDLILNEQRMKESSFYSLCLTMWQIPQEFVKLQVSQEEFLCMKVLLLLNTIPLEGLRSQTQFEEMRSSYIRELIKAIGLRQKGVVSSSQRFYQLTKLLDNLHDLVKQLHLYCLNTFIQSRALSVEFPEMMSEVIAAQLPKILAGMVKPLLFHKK
Procedure, shortened: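 Compounds were tested for PR agonism in HEK 293T cells bearing a beta-lactamase gene under UAS control. Treatment lasted 16 hr at 37C; signal came from fluorescence of a FRET substrate.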

[4] = biological target: Progesterone receptor (Homo sapiens) (UniProt P06401); assay: qHTS assay to identify small molecule antagonists of the progesterone receptor (PR) signaling pathway (AID 1346795; active = well fitted inhibition curve with a large enough effect in the signal ratio in the repeat runs, not every such curve was filed as active; the % refers to the signal ratio)
Procedure, shortened: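 In HEK293T cells bearing the PR-UAS-bla reporter, compound effects on promegestone-driven (1 nM) beta-lactamase expression are assessed after 16 hr using a fluorescent FRET substrate incubated 2 hr at room temperature.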

[5] = qHTS assay to identify small molecule antagonists of the progesterone receptor (PR) signaling pathway - cell viability counter screen (AID 1346798); also: series mostly up to about 92 µM; nearly all actives have a fitted effect of over 50% in size
Procedure, shortened: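 Following a 4 hr attachment, PR-UAS-bla HEK293T cells in charcoal-stripped FBS medium were exposed to compounds with R5020 for 16 hr; CellTiter-Glo was added and luminescence read after 30 min at room temperature.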

[6] = qHTS assay to identify small molecule agonists of the progesterone receptor (PR) signaling pathway - cell viability counter screen (AID 1346799; calls by dose curve; also: nearly all actives have a fitted effect of over 45% in size)
Procedure, shortened: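 Here, 3,000 PR-UAS-bla HEK293T cells per well were treated with compounds for 16 hr after a 6 hr preincubation at 37C and 5% CO2; cell viability is the CellTiter-Glo luminescence signal.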

[7] = qHTS assay to identify small molecule antagonists of the TGF-beta/Smad signaling pathway - cell viability counter screen (AID 1346824); also: nearly all actives have a fitted effect of over 50% in size
Procedure, shortened: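 Cytotoxicity counter-screen run in the same wells as the beta-lactamase Smad reporter read: CellTiter-Glo luminescence after 30 min at room temperature. HEK 293T SBE-bla cells had 5 hr compound exposure at 37 C with TGF-beta1 (0.25 ng/mL stock).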

[8] = qHTS assay to identify small molecule agonists of the TGF-beta/Smad signaling pathway - cell viability counter screen (AID 1346829); also: top concentration of the series differs between compounds; nearly all actives have a fitted effect of over 45% in size
Procedure, shortened: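 Here the cytotoxicity of library compounds is measured in SBE-bla HEK 293T cells treated for 5 hr, using CellTiter-Glo added to wells already read for the beta-lactamase reporter.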

[9] = qHTS assay to identify small molecule agonists of the TGF-beta/Smad signaling pathway (AID 1346859; active = well fitted activation curve with a large enough effect in the signal ratio in the repeat runs, not every such curve was filed as active; the % refers to the signal ratio; also: series mostly up to about 77 µM)
Procedure, shortened: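 Each well held 4,000 SBE-bla HEK 293T cells incubated overnight before compound addition; 5 hr later the cleavable FRET substrate went on for 2 hr at room temperature, and fluorescence was read at two emissions.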

[10] = biological target: Thyrotropin-releasing hormone receptor (Homo sapiens) (UniProt P34981); assay: qHTS assay to identify small molecule antagonists of the thyrotropin-releasing hormone receptor (TRHR) signaling pathway (AID 1346877; active = well fitted inhibition curve with a large enough effect in the repeat runs, not every such curve was filed as active; also: series mostly up to about 51 µM)
Sequence of Thyrotropin-releasing hormone receptor (Homo sapiens) (P34981 whole entry, looked up): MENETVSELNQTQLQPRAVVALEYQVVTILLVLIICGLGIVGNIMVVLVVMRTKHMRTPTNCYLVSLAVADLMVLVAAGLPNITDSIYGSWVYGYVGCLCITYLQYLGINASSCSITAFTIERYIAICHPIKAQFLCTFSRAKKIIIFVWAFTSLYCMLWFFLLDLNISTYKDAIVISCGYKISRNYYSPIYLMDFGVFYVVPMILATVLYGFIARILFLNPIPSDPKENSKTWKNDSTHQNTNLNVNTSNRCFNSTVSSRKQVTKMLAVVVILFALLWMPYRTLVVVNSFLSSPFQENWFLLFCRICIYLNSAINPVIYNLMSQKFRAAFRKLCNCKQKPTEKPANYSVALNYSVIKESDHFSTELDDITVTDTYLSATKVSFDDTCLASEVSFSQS
Procedure, shortened: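 Cells (TRHR-HEK293) are plated and kept 18 h at 37 °C/5% CO2. A calcium-sensitive dye is added for 2 h, compound follows for 5 min at room temperature, and TRH is then given at 1 nM final.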

Measured: Potency

NC(=O)c1ccccc1
inactive: all assays above

O=[N+]([O-])c1cccc(I)c1
not listed: [10]
inactive: all other assays above

O=C(OC1C[C@H]2CC[C@@H](C1)[N+]21CCCC1)C(O)(c1ccccc1)c1ccccc1 (stereo partly drawn)
inactive: all assays above

CCCCOC(=O)CC#N
not listed: [10]
inactive: all other assays above

Cc1cc(N)n(-c2ccccc2)n1
inactive: all assays above

O=c1c2ccccc2oc2ccccc12
inactive: all assays above

CCCCCCCCNC
inactive: all assays above

CC(Cc1ccccc1)(NC(=O)CN)c1ccccc1 (stereo not drawn)
not listed: [10]
inactive: all other assays above

C/C=C1\[C@H]2C=C(C)C[C@]1(N)c1ccc(=O)[nH]c1C2
inactive: all assays above

Nc1ccc(F)cc1F
not listed: [10]
inactive: all other assays above

COc1ccc(CN(CCN(C)C)c2ncccn2)cc1
inactive: all assays above

O=C(OCCCCCOC(=O)c1ccccc1)c1ccccc1
inactive: all assays above

Clc1nc2ccccc2nc1Cl
inactive: all assays above

O=C(O)CNc1ccccc1
inactive: all assays above

C=C[Si](OCC)(OCC)OCC
inactive: all assays above

CC(=O)Nc1ccccc1O
inactive: all assays above

Cc1ccc(NC=O)c(C)c1
inactive: all assays above

CC(C)(C)c1ccc(CCC=O)cc1
inactive: all assays above

CC1(C)CC(O)CC(C)(C)N1[O]
inactive: all assays above

CCC(C)CCCC(C)(C)O (stereo not drawn)
inactive: all assays above

O=C(O)c1cc(C(=O)O)cc([N+](=O)[O-])c1
inactive: all assays above

CC(C(=O)O)c1ccc2c(c1)Cc1cccnc1O2 (stereo not drawn)
not listed: [9]
inactive: all other assays above

O=C(c1ccco1)N1CCNCC1
inactive: all assays above

CCOc1ccccc1O
inactive: all assays above

CCCCOC(=O)C(C)Oc1ccc(Oc2ccc(C(F)(F)F)cn2)cc1 (stereo not drawn)
not listed: [7] | [10]
inactive: all other assays above
